Rows were chosen to be rich in hits. Some 2.8% of all compounds tested hit in one or more screens of this group.
PI5P4Ka inh = inhibitors of human PI5P4K alpha | PI5P4Kalpha enzyme, ADP-Glo luminescence, 60 min; hits give low values | max response, % | P48426 | actives 1.2% (n = 330,000); active means max response of -50% or lower; inconclusive means between -30% and -50%; inactive means -30% or higher; further: value at the top dose of about 77 µM; on the % scale 0 is the no-effect control and ±100 the full control effect
Target sequence (P48426 whole entry, looked up): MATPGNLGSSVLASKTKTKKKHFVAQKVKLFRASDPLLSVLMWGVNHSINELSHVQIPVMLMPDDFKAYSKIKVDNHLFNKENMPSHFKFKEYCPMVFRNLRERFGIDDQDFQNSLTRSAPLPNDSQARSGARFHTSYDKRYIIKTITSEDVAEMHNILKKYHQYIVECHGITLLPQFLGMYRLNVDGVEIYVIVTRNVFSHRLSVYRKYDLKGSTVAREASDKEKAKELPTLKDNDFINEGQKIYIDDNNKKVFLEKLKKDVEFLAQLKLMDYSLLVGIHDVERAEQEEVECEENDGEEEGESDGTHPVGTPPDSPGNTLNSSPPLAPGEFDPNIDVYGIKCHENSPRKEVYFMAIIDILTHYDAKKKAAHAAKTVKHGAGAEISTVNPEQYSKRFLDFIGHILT
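ADP-Glo luminescence end-point read after a 60 min room-temperature kinase reaction of PI5P4Kalpha plus substrate, initiated with ATP at 5 microM final. Buffer: 0.038 M HEPES pH 7.4, EGTA, 0.1% CHAPS, 5% DMSO.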
POLH inh = blocks human DNA polymerase eta activity. Q9Y253. recombinant Pol eta, fluorescent DNA replication assay. Potency, µM (top dose mostly 114 µM), without a hit: at the top dose activity change, negative = inhibition, actives largely listed as inhibitors. actives 1.2% (n = 390,000). AID 588591; further: potency means the concentration at half of the fitted maximal effect; on the % scale 0 is the no-effect control and ±100 the full control effect
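Fluorescent replication assay: 50 nM final substrate added after a 15 min room-temperature compound preincubation with 10 nM enzyme. Signal taken at 0 min and again at 10 min.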
FEN1 inh = blocks human flap endonuclease 1. AID 588795. actives 0.35% (n = 390,000). Recombinant FEN1 flap cleavage, fluorescence, 15 min. Potency, µM (top dose mostly 114 µM), for inactives: at the highest dose activity change, negative = inhibition, most hits filed as inhibitors. P39748; further: potency means the concentration at half of the fitted maximal effect; on the % scale 0 is the no-effect control and ±100 the full control effect; nearly all actives have a fitted effect of over 65% in size
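Reaction started by adding substrate (50 nM final) to 10 nM enzyme after 15 min room-temperature compound preincubation. Reads at 0 and 15 min, with data normalized and fitted to a four-parameter Hill equation.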
Pol iota inh = inhibitors of human DNA polymerase iota. Q9UNA4. Pol iota fluorescent replication assay, 10 min. Potency, µM (doses to about 115 µM), without a hit: at the top dose activity, negative = inhibition, actives largely listed as inhibitors. actives 1% (n = 390,000). AID 588590; further: potency means the concentration at half of the fitted maximal effect
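Pol iota at 10 nM preincubated 15 min with compounds at room temperature; reaction started with fluorescent substrate, 50 nM final. Fluorescence read kinetically at 0 and 10 min; buffer-only wells as negative control.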
POLB inh = blocks human DNA polymerase beta activity | Potency, µM (highest dose often 114 µM), for the others: at the top dose activity change, negative = inhibition, hits mostly inhibitors | Pol beta primer extension/strand displacement, fluorescence kinetic | actives 1.3% (n = 340,000) | P06746; further: potency means the concentration at half of the fitted maximal effect; on the % scale 0 is the no-effect control and ±100 the full control effect
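Pol beta (10 nM) and compounds were preincubated 15 min at room temperature, then 50 nM substrate (final) started primer extension/strand displacement. Reads were taken at 0 and 10 min; concentration-response data were fitted to a four-parameter Hill equation.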
POLK inh = blocks human DNA polymerase kappa activity; Q9UBT6; purified Pol kappa, fluorescent DNA synthesis assay, 10 min; Potency, µM (doses to about 107 µM), for inactives: top-dose activity, negative = inhibition, actives largely listed as inhibitors; actives 0.53% (n = 400,000); AID 588579; further: potency means the concentration at half of the fitted maximal effect; on the % scale 0 is the no-effect control and ±100 the full control effect
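10 nM Pol kappa preincubated 15 min at room temperature with compounds, then reaction started with substrate at 50 nM final. Fluorescence read kinetically at 0 and 10 min; buffer-only wells served as negative control.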
An asterisk follows results filed as active; ? = inconclusive; / = not tested or not shown; [ ] = dose if it differs, or a comment. Unless noted, the call rests on the fitted dose curve; in most records, active means well fitted curve in the direction sought with a large enough effect; inconclusive means small, poorly fitted or top-dose-only effect, or another doubt; inactive means no such curve, though single readings can be large; an effect the other way counts as inactive or inconclusive.

SMILES	PI5P4Ka inh	POLH inh	FEN1 inh	Pol iota inh	POLB inh	POLK inh
O=S(=O)(NCc1ccccc1)c1ccc(Cl)cc1	0	-12%	0%	22%	9%	-7%
CC(C)(C)NCC(O)COc1nsnc1N1CCOCC1 (centres undefined)	/	-7%[57.1 µM]	/	6%[58.9 µM]	16%[57.1 µM]	/
FC(F)(F)c1nnc2ccc(NCc3ccccc3)nn12	2	2%	2%	8%	1%	-18%
CN(CC(=O)Nc1cccc(F)c1)C(=O)c1ccc(COc2ccccc2)cc1	4	-16%	-1%	79µM*	/	1%
COc1cc(/C=N/N=C2/SCC(=O)N2c2ccc(O)cc2)ccc1O	-50*	-2%	-2%	81%	1%	-8%
O=C(NC(Cc1ccccc1)C(=O)O)C1CCN(S(=O)(=O)c2ccccc2C(F)(F)F)CC1 (centres undefined)	2	-6%	4%	-11%	24%	3%
CC1=Nc2ccccc2/C1=C/c1sc(=N)n(-c2nccs2)c1O	-70*	-14%	?	-5%	-1%	-15%
CS(=O)(=O)N1Cc2ccccc2CC1C(=O)OCC(=O)NCCc1ccc(S(N)(=O)=O)cc1 (centres undefined)	-4	-15%	11%	29%	/	-3%
Cc1c(C(=O)OCC(=O)NCc2ccco2)cccc1[N+](=O)[O-]	?	25µM*	-3%	56µM*	/	-30%
OCCN=c1cc(-c2ccccc2)oc2ccc(Cl)cc12	0	2%	?	?	89µM*	-8%
O=C(Nc1ccc([N+](=O)[O-])cc1)C(=O)Nc1cccc(C(=O)O)c1	-60*	-7%	-3%	32%	-20%	5%
COc1cccc(-n2c(-c3ccccc3F)nc3c(cnn3-c3ccc(C)cc3)c2=O)c1	/	-10%	-22%	16µM*	5%	-16%
Cc1ccc(NC(=O)CN2C(=O)S/C(=C\c3ccc(C(=O)O)cc3)C2=O)cc1	-5	7%	26%	-5%	39%	-3%
CN(CC(=O)Nc1cccc(F)c1)C(=O)CSc1ccccc1F	?	-16%	-10%	?	45µM*	-18%
Cc1cc(C)c(C(=O)COC(=O)c2cc([N+](=O)[O-])ccc2N2CCOCC2)cc1C	0	-9%	1%	-15%	/	-6%
CC(=O)C1=C(O)C(=O)N(Cc2ccccc2)C1c1ccc(N(C)C)cc1 (centres undefined)	-7	0%	18µM*	-13%	18%	-18%
N#Cc1c(-c2ccccc2)nc(SCC(=O)Nc2nnc(C(F)(F)F)s2)[nH]c1=O	-26	-9%	-6%	-9%	11%	-12%
COc1cc([C@@H]2Oc3cc(C4Oc5cc(O)cc(O)c5C(=O)[C@H]4O)ccc3O[C@H]2CO)ccc1O (some centres undefined)	-52*	?	-33%	?	/	-39%
CCc1cccc(C)c1NC(=O)CN1CCN(S(=O)(=O)c2ccc(C(C)(C)C)cc2)CC1	1	-20%	4%	14%	/	4%
O=C(Nc1ccc(S(=O)(=O)Nc2nccs2)cc1)c1cccc(N2C(=O)c3ccccc3C2=O)c1	-25	50µM*	?	71µM*	-6%	?
CCCn1c(N)c(NCCN2CCOCC2)c(=O)n(CC(=O)NCc2ccccc2)c1=O	2	-1%	24%	1%	7%	2%
NC(=O)c1ccc(Oc2ccc3ccc(=O)oc3c2)c([N+](=O)[O-])c1	?	28µM*	-1%	?	?	?
CCN(CC)c1cc2c(cc1F)c(=O)c(S(=O)(=O)c1ccc(OC)cc1)cn2Cc1ccccc1	/	-2%	10%	-8%	-4%	-7%
O=C(Nc1nc(-c2ccccc2)cs1)c1ccccc1NS(=O)(=O)c1ccc(F)cc1	-16	50µM*	-31%	-25%	45µM*	-12%
COC(=O)CCCC1=CC2=CC(=O)C(C)(OC(=O)c3cccs3)C(=O)C2=CN1Cc1ccc2c(c1)OCO2 (centres undefined)	?	?	1%	32µM*	50µM*	-35%
SMILES	PI5P4Ka inh	POLH inh	FEN1 inh	Pol iota inh	POLB inh	POLK inh
O=C(Nc1ccccc1C(=O)OCc1cc(=O)n2c3c(sc2n1)CCCC3)c1ccccc1	/	-18%	-4%	13%	-25%	-3%[60.1 µM]
Cn1cc(/C=N/NC(=O)c2cc3cc(Br)ccc3o2)c2ccccc21	-13	-13%	6%	-23%[58.9 µM]	-5%	-4%
COC(=O)/C=c1/s/c(=C(\C#N)C(=O)NCc2ccco2)n(-c2ccccc2)c1=O	-25	?	5%	89µM*	18%	-10%
O=C(c1cc2ncc(Br)cn2n1)N1CCN(C(=O)c2ccco2)CC1	2	13µM*	11%	?	?	-14%
COc1ccc(NC(=O)/C(C#N)=C\c2ccc(-c3cccc(C(=O)O)c3C)o2)cc1	-20	22µM*	4%	?	7.9µM*	?
N#Cc1cc2c([nH]c1=S)CCCC2	-73*	-12%	1%	?	0%	-18%
O=C(N/N=C/c1cc2cc3c(cc2nc1Cl)OCCO3)c1ccccc1O	5	?	2%	-8%	1%	3%
O=Cc1ccc(-c2cccs2)s1	-3	-9%	0%	2%	/	-5%
O=C(CCNS(=O)(=O)c1ccc(Br)cc1)NCCc1ccccc1	3	-7%	-15%	12%	60%	1%
O=C(Nc1ccc(OC(F)(F)F)cc1)C1CCN(S(=O)(=O)c2ccc3[nH]c(=O)ccc3c2)CC1	/	-8%	-9%	15%	23%	2%[60.1 µM]
CC1=C(C(=O)OCc2ccccc2)C(c2ccccc2Cl)NC(=O)N1CCCCCC(=O)O (centres undefined)	-7	-12%	-2%	24%	3%	10%
COc1cc2sc3cc(NCC[C@@H]4CCCN4C)ccc3c(=O)c2cc1OC	-17	?	22µM*	?	/	?
Cc1ccc(NC2c3ncccc3C(=O)N2c2ccccc2C)cc1C (centres undefined)	-1	-9%	-9%	56µM*	21%	-11%
COc1cccc(N2CCN(C(=O)C3CCCN(S(=O)(=O)c4ccc(Br)s4)C3)CC2)c1 (centres undefined)	/	-19%	-13%	28%	0%	-1%
Cc1ccccc1NN=Nc1nc2c([nH]1)c(=O)n(C)c(=O)n2C	-16	-2%	4%	28%	14%	4%
CCOC(=O)c1c(C)c(C(=O)NCc2ccco2)c(C)n1Cc1ccccc1	/	?	-1%	?	40µM*	-36%
